Measured values taken from the supplement of paper PMC13380429.

System: Vero E6 infected with SARS-CoV-2
Assay: inhibition of SARS-CoV-2 cytopathic effect; higher = more antiviral protection, active = above 15
Conditions: 48 h

Measured: inhibition of SARS-CoV-2 cytopathic effect

NCCCCCc1c[nH]cn1 [impentamine]
inactive: 1 nM -2.08% | 8.33 nM -1.69% | 100 nM -0.14% | 833.33 nM -0.52% | 10000 nM 0.02%

NC(=O)CN1CC(O)CC1=O (stereo not given) [oxiracetam]
inactive: 1 nM 1.13% | 8.33 nM 0.12% | 100 nM 0.71% | 833.33 nM 4.22% | 10000 nM 0.29%

NCc1c[nH]c(=S)n1[C@H]1CCc2c(F)cc(F)cc2C1 [nepicastat]
inactive: 1 nM -0.64% | 8.33 nM 1.63% | 100 nM 2.16% | 833.33 nM 0.6% | 10000 nM -0.04%

Cc1cn2c(N)c(Cl)cc(C(=O)NCC3CCN(CC(C)C)CC3)c2n1
inactive: 1 nM 2.35% | 8.33 nM 1.24% | 100 nM 2.96% | 833.33 nM 3.33% | 10000 nM 0.75%
